Data from the supplement of paper PMC7261846.
Where a name gives a salt, the structure may show the parent alone. ± gives the uncertainty stated by the source.

system: Candida albicans SNY425 biofilm; assay: biofilm OD600 with compound plus antifungal (OD600 (absorbance)); higher = more biofilm remaining; conditions: assay detail: sustained inhibition (compound + antifungal during 90-min adherence and 24-h growth)

SMILES | biofilm OD600
CC(C)C[C@H](NC(=O)[C@@H](O)[C@H](N)Cc1ccccc1)C(=O)O [Bestatin·HCl] + CC[C@H](C)C[C@H](C)CCCCCCCCC(=O)N[C@H]1C[C@@H](O)[C@@H](NCCN)NC(=O)[C@@H]2[C@@H](O)CCN2C(=O)[C@H]([C@H](O)CCN)NC(=O)[C@H]([C@H](O)[C@@H](O)c2ccc(O)cc2)NC(=O)[C@@H]2C[C@@H](O)CN2C(=O)[C@H]([C@@H](C)O)NC1=O [caspofungin] (first compound 12.5 µM) | 0.187 ± 0.0098
CCCCC[C@H](CC(=O)NO)C(=O)N[C@H](C(=O)N1CCC[C@H]1CO)C(C)C [Actinonin] + CC[C@H](C)C[C@H](C)CCCCCCCCC(=O)N[C@H]1C[C@@H](O)[C@@H](NCCN)NC(=O)[C@@H]2[C@@H](O)CCN2C(=O)[C@H]([C@H](O)CCN)NC(=O)[C@H]([C@H](O)[C@@H](O)c2ccc(O)cc2)NC(=O)[C@@H]2C[C@@H](O)CN2C(=O)[C@H]([C@@H](C)O)NC1=O [caspofungin] (first compound 12.5 µM) | 0.182 ± 0.0058
O=C[C@@H]1CCCN1C(=O)[C@@H]1CCCN1C(=O)OCc1ccccc1 [Z-Prolyl-prolinal] + CC[C@H](C)C[C@H](C)CCCCCCCCC(=O)N[C@H]1C[C@@H](O)[C@@H](NCCN)NC(=O)[C@@H]2[C@@H](O)CCN2C(=O)[C@H]([C@H](O)CCN)NC(=O)[C@H]([C@H](O)[C@@H](O)c2ccc(O)cc2)NC(=O)[C@@H]2C[C@@H](O)CN2C(=O)[C@H]([C@@H](C)O)NC1=O [caspofungin] (first compound 12.5 µM) | 0.153 ± 0.0098
NC(=O)c1cccc(-c2cccc(OC(=O)NC3CCCCC3)c2)c1 + OC(Cn1cncn1)(Cn1cncn1)c1ccc(F)cc1F [fluconazole] (first compound 12.5 µM) | 0.118 ± 0.0073
CNC(=O)[C@H](Cc1c[nH]c2ccccc12)NC(=O)[C@@H](CC(=O)NO)CC(C)C + CC[C@H](C)C[C@H](C)CCCCCCCCC(=O)N[C@H]1C[C@@H](O)[C@@H](NCCN)NC(=O)[C@@H]2[C@@H](O)CCN2C(=O)[C@H]([C@H](O)CCN)NC(=O)[C@H]([C@H](O)[C@@H](O)c2ccc(O)cc2)NC(=O)[C@@H]2C[C@@H](O)CN2C(=O)[C@H]([C@@H](C)O)NC1=O [caspofungin] (first compound 12.5 µM) | 0.187 ± 0.0076
CC(NC(=O)C(Cc1ccccc1)NC(=O)OCc1ccccc1)C(=O)CF (configuration not stated) + C[C@@H]1[C@H](O)[C@@H](C)/C=C/C=C/C=C/C=C/C=C/C=C/C=C/[C@H](O[C@@H]2O[C@H](C)[C@@H](O)[C@H](N)[C@@H]2O)C[C@@H]2O[C@](O)(C[C@@H](O)C[C@@H](O)[C@H](O)CC[C@@H](O)C[C@@H](O)CC(=O)O[C@H]1C)C[C@H](O)[C@H]2C(=O)O [amphotericin B] (first compound 12.5 µM) | 0.185 ± 0.005
Cc1cccc(C)c1OCC(=O)N[C@@H](Cc1ccccc1)[C@@H](O)C[C@H](Cc1ccccc1)NC(=O)[C@H](C(C)C)N1CCCNC1=O [lopinavir] + OC(Cn1cncn1)(Cn1cncn1)c1ccc(F)cc1F [fluconazole] (first compound 12.5 µM) | 0.141 ± 0.021
NCC1CCC(C(=O)N[C@@H](Cc2ccccc2)C(=O)Nc2ccc(CC(=O)O)cc2)CC1 (some centres not stated) + OC(Cn1cncn1)(Cn1cncn1)c1ccc(F)cc1F [fluconazole] (first compound 12.5 µM) | 0.13 ± 0.018
COC(=O)N[C@H](C(=O)N[C@@H](Cc1ccccc1)[C@@H](O)CN(Cc1ccc(-c2ccccn2)cc1)NC(=O)[C@@H](NC(=O)OC)C(C)(C)C)C(C)(C)C [atazanavir] + CC[C@H](C)C[C@H](C)CCCCCCCCC(=O)N[C@H]1C[C@@H](O)[C@@H](NCCN)NC(=O)[C@@H]2[C@@H](O)CCN2C(=O)[C@H]([C@H](O)CCN)NC(=O)[C@H]([C@H](O)[C@@H](O)c2ccc(O)cc2)NC(=O)[C@@H]2C[C@@H](O)CN2C(=O)[C@H]([C@@H](C)O)NC1=O [caspofungin] (first compound 12.5 µM) | 0.201 ± 0.013
CC(C)CCNC(=O)[C@H](CC(C)C)NC(=O)[C@H]1O[C@@H]1C(=O)O + C[C@@H]1[C@H](O)[C@@H](C)/C=C/C=C/C=C/C=C/C=C/C=C/C=C/[C@H](O[C@@H]2O[C@H](C)[C@@H](O)[C@H](N)[C@@H]2O)C[C@@H]2O[C@](O)(C[C@@H](O)C[C@@H](O)[C@H](O)CC[C@@H](O)C[C@@H](O)CC(=O)O[C@H]1C)C[C@H](O)[C@H]2C(=O)O [amphotericin B] (first compound 12.5 µM) | 0.21 ± 0.0074
Cc1cccc(C)c1OCC(=O)N[C@@H](Cc1ccccc1)[C@@H](O)C[C@H](Cc1ccccc1)NC(=O)[C@H](C(C)C)N1CCCNC1=O [lopinavir] + CC[C@H](C)C[C@H](C)CCCCCCCCC(=O)N[C@H]1C[C@@H](O)[C@@H](NCCN)NC(=O)[C@@H]2[C@@H](O)CCN2C(=O)[C@H]([C@H](O)CCN)NC(=O)[C@H]([C@H](O)[C@@H](O)c2ccc(O)cc2)NC(=O)[C@@H]2C[C@@H](O)CN2C(=O)[C@H]([C@@H](C)O)NC1=O [caspofungin] (first compound 12.5 µM) | 0.0941 ± 0.0079
CCCC[C@@H](C=O)NC(=O)OC(C)(C)C + C[C@@H]1[C@H](O)[C@@H](C)/C=C/C=C/C=C/C=C/C=C/C=C/C=C/[C@H](O[C@@H]2O[C@H](C)[C@@H](O)[C@H](N)[C@@H]2O)C[C@@H]2O[C@](O)(C[C@@H](O)C[C@@H](O)[C@H](O)CC[C@@H](O)C[C@@H](O)CC(=O)O[C@H]1C)C[C@H](O)[C@H]2C(=O)O [amphotericin B] (first compound 12.5 µM) | 0.188 ± 0.0076
